Experiment [1] has as its target T1, Serine/threonine-protein kinase Nek9 (Homo sapiens) (UniProt Q8TD19).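 Also: each value is a mean percent inhibition of NEK9.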
T1 sequence (whole entry): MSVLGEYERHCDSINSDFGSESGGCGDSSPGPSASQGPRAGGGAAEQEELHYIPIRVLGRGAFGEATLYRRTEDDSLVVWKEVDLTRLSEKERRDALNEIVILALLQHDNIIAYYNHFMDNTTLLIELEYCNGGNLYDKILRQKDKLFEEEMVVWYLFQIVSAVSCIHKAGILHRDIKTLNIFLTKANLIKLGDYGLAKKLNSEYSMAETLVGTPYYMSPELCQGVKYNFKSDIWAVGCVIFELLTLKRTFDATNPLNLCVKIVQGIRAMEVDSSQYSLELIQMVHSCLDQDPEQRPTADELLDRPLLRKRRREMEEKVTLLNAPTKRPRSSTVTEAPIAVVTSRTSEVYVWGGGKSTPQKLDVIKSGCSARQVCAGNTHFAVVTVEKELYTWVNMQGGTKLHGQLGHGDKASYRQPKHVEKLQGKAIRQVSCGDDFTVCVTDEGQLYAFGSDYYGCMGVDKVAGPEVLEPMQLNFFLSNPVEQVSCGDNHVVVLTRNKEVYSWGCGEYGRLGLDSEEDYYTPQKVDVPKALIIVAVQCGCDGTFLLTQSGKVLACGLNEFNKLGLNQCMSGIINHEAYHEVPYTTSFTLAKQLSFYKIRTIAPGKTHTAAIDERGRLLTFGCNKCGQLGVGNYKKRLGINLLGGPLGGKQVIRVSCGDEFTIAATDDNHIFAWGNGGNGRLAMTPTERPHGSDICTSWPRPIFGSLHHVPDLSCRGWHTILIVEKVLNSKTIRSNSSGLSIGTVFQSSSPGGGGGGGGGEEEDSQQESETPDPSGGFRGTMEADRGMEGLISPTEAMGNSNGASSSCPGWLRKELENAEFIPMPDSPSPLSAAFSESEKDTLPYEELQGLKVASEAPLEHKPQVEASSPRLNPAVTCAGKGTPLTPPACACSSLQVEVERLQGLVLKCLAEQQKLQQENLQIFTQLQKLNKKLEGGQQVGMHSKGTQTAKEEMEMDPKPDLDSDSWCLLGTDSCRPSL
The note with it: at 1 µM.

In experiment [2] the target is Serine/threonine-protein kinase PLK1 (Homo sapiens) (UniProt P53350). To be noted: at 0.1 µM.
Experiment [3] shares this target. The note with it: at 1 µM.
For experiment [4], the target named is T2, Dual specificity protein kinase TTK (Homo sapiens) (UniProt P33981).
T2 sequence (whole entry): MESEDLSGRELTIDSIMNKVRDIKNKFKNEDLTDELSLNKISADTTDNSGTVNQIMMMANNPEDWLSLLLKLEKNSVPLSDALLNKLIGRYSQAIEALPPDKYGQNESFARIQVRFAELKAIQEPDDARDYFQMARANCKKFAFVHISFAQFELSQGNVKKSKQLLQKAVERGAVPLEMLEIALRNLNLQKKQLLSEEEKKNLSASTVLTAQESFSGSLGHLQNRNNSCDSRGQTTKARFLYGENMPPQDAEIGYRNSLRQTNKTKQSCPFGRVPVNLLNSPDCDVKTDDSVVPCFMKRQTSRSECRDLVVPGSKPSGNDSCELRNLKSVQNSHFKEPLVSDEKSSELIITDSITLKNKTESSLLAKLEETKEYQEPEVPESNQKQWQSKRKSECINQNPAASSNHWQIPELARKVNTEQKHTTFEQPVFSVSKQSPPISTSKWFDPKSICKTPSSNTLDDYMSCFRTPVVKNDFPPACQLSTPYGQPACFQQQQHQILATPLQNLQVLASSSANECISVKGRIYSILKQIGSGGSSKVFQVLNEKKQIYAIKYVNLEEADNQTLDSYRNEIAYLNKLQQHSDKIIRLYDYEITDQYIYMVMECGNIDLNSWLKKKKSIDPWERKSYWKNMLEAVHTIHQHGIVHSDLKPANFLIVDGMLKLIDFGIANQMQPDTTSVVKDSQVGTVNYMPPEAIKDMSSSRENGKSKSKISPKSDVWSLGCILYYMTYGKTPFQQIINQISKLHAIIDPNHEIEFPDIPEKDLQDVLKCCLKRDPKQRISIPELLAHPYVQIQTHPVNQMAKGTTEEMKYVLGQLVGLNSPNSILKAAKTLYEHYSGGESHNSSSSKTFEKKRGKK
The note with it: at 0.1 µM.

Experiment [5] has as its system T3, Receptor-type tyrosine-protein kinase FLT3 (Homo sapiens), P36888 [D835Y].
T3 sequence (whole entry): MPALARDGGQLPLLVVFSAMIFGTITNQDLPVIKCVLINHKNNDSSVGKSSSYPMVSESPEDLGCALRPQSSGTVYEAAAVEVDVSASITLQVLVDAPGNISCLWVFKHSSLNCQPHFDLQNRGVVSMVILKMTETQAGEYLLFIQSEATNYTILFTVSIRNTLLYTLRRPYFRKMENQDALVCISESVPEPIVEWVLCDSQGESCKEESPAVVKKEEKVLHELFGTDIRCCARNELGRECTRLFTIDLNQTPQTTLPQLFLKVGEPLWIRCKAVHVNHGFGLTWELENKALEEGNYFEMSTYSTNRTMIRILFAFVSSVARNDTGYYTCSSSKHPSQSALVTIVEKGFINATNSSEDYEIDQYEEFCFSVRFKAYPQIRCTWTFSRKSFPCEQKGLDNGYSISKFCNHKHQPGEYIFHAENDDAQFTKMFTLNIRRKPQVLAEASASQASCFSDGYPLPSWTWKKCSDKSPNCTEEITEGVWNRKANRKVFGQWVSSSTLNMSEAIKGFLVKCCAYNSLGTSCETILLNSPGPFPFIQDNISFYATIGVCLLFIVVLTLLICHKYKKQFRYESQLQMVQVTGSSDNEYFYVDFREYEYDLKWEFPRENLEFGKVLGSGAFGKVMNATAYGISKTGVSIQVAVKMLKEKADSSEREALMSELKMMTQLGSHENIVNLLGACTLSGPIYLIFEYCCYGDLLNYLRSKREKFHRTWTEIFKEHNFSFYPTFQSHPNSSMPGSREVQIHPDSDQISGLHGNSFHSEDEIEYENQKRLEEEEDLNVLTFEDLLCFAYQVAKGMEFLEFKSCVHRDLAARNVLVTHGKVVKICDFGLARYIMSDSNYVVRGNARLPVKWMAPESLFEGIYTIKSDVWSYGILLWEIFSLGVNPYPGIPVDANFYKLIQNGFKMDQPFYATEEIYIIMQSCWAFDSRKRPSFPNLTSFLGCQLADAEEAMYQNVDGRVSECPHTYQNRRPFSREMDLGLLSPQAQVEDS
The note with it: at 1 µM.

Experiment [6] deals with Vascular endothelial growth factor receptor 3 (Homo sapiens) (UniProt P35916). To be noted: at 0.1 µM.
For experiment [7] the target is unchanged. The note with it: at 1 µM.
Experiment [8] concerns the target Macrophage colony-stimulating factor 1 receptor (Homo sapiens) (UniProt P07333). The note with it: at 0.1 µM.
The target is the same in experiment [9]. To be noted: at 1 µM.
Experiment [10] has as its target Tyrosine-protein kinase Fyn (Homo sapiens) (UniProt P06241). The note with it: at 0.1 µM.
Experiment [11] has the same target. To be noted: at 1 µM.
Experiment [12] addresses Tyrosine-protein kinase HCK (Homo sapiens) (UniProt P08631). To be noted: at 0.1 µM.
Experiment [13] has the same target. The note with it: at 1 µM.
Experiment [14] concerns the target Insulin-like growth factor 1 receptor (Homo sapiens) (UniProt P08069). To be noted: at 0.1 µM.
The target is the same in experiment [15]. The note with it: at 1 µM.
For experiment [16], the target named is Insulin receptor (Homo sapiens) (UniProt P06213). To be noted: at 0.1 µM.
For experiment [17] the target is unchanged. The note with it: at 1 µM.
In experiment [18] the target is Insulin receptor-related protein (Homo sapiens) (UniProt P14616). The note with it: at 0.1 µM.
Experiment [19] shares this target. To be noted: at 1 µM.
Experiment [20] concerns the target T4, Tyrosine-protein kinase ITK/TSK (Homo sapiens) (UniProt Q08881).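 Also: mean percent inhibition of ITK from the GSK PKIS screen.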
T4 sequence (whole entry): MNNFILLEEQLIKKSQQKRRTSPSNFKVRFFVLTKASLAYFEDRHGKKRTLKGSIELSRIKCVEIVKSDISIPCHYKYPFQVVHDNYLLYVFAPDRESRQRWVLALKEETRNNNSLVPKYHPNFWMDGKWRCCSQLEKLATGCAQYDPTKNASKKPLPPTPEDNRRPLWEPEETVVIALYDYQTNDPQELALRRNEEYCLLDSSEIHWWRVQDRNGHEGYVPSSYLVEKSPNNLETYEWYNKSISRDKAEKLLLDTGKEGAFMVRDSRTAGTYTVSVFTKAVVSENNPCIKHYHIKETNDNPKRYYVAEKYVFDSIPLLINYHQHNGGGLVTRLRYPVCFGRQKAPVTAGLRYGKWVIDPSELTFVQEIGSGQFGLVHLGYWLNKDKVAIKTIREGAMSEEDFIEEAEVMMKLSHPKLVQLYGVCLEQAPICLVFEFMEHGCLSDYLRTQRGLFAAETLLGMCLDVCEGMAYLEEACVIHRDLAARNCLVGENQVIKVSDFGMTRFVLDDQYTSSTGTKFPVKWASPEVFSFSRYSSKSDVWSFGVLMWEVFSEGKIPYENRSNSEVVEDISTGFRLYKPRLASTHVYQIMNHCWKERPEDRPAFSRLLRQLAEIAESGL
To be noted: at 0.1 µM.

Chain of Serine/threonine-protein kinase PLK1 (Homo sapiens) (P53350 whole entry): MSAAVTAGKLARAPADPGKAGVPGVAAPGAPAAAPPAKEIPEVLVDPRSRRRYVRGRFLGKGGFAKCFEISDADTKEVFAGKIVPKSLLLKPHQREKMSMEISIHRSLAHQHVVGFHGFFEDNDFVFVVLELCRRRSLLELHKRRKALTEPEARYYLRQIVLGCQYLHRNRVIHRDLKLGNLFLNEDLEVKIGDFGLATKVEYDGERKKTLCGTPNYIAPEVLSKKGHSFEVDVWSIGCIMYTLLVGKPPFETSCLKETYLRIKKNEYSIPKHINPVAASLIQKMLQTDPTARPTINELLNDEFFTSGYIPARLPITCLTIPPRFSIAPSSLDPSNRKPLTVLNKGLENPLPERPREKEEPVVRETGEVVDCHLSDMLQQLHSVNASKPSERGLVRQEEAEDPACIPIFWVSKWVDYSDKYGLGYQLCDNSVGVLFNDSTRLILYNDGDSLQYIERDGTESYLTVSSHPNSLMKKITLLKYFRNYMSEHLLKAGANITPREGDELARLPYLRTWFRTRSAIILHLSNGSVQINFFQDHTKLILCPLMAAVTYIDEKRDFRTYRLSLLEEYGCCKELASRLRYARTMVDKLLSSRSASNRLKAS
Chain of Macrophage colony-stimulating factor 1 receptor (Homo sapiens) (P07333 whole entry): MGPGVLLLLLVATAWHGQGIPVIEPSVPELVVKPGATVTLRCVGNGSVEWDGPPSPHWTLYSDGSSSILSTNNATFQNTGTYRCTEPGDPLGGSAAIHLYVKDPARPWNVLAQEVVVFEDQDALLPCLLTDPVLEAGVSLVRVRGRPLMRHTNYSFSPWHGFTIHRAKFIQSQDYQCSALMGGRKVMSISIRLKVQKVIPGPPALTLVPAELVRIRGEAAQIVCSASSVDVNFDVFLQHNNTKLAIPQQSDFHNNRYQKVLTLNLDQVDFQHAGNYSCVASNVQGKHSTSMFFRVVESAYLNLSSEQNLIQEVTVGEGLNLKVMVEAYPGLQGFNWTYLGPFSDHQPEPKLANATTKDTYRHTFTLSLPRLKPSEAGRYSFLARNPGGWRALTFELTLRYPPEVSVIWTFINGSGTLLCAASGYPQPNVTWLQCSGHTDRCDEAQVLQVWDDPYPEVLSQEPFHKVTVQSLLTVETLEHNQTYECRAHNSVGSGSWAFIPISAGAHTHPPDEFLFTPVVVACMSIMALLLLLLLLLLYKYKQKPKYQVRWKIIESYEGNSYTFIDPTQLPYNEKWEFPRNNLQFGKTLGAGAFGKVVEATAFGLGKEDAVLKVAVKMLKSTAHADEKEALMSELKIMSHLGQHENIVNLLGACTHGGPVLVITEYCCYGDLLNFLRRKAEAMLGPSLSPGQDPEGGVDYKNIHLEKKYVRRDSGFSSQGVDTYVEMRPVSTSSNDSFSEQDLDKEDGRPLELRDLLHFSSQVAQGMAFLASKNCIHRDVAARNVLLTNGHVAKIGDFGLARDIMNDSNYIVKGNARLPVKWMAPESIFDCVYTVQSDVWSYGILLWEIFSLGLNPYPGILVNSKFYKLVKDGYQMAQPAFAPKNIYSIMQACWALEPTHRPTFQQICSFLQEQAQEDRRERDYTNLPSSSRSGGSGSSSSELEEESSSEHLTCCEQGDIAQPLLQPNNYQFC
Chain of Tyrosine-protein kinase Fyn (Homo sapiens) (P06241 2-537 limits assumed): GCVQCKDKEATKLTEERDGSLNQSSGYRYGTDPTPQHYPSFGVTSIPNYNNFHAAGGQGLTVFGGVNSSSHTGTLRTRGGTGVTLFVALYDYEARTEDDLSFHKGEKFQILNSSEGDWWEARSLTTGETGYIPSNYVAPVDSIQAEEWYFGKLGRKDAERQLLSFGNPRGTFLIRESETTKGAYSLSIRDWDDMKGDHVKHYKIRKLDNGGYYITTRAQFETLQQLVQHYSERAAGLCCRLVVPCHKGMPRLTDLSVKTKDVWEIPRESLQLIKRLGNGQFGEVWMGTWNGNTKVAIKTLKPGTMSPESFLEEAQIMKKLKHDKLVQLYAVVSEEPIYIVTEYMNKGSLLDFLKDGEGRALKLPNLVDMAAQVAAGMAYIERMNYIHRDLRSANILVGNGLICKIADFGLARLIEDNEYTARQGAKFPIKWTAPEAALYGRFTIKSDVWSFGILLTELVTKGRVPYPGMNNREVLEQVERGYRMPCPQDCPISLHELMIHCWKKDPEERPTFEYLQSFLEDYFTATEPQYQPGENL
Chain of Tyrosine-protein kinase HCK (Homo sapiens) (P08631 2-526 limits assumed): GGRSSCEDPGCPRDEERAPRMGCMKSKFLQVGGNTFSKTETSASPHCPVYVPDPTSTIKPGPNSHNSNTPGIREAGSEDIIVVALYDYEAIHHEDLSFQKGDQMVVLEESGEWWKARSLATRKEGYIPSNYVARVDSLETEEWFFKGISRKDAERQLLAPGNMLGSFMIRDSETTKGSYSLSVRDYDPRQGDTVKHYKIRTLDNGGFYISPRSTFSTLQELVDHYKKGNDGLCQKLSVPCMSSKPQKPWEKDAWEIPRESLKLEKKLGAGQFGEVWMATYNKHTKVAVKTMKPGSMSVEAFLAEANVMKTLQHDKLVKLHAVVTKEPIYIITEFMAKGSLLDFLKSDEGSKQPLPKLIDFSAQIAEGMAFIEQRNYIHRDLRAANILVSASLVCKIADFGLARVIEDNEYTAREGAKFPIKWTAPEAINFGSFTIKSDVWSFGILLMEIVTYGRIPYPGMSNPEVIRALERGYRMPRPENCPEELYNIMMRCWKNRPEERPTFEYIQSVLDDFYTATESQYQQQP
Chain of Insulin receptor-related protein (Homo sapiens) (P14616 27-742 limits assumed): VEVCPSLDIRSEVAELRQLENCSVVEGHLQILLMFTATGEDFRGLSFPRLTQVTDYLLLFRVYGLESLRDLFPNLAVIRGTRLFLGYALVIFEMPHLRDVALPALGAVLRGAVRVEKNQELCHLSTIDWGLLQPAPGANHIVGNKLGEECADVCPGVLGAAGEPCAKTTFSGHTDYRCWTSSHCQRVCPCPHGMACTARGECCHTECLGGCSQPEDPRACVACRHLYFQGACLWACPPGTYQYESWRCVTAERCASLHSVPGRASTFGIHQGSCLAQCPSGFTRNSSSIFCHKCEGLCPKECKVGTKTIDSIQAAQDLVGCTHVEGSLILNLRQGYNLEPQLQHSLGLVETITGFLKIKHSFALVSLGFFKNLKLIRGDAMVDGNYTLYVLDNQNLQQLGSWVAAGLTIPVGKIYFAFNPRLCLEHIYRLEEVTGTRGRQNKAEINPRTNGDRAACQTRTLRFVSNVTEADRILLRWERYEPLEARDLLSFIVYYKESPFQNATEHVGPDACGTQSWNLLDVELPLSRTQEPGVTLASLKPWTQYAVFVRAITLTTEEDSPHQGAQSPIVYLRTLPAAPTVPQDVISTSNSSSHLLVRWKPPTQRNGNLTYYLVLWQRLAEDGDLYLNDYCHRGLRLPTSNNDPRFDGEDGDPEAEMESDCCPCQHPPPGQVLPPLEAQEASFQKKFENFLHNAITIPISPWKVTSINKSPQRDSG
Chain of Insulin receptor-related protein (Homo sapiens) (P14616 747-1297 limits assumed): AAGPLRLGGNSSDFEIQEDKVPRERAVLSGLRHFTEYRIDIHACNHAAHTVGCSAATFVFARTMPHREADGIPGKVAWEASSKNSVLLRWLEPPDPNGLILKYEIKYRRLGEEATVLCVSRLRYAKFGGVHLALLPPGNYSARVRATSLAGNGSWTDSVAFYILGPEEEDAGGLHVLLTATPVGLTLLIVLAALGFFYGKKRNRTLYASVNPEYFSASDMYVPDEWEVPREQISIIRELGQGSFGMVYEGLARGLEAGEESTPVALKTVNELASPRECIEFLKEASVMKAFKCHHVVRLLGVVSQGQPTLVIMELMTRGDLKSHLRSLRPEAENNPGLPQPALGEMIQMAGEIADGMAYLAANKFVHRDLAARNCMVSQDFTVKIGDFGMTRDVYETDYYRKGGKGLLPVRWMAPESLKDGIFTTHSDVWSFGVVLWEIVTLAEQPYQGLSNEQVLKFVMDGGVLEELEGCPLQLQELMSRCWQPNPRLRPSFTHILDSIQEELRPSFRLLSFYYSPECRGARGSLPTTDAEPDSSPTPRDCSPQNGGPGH

Turning to `CCn1c(-c2nonc2N)nc2ccc(F)cc21`, the inhibition (in general, the relative decrease from the control value, in per cent) in experiment [1] stood at 6.41%; in [2] it was 6.39%; in experiment [3] it was 4.59%; in experiment [4], 12.1%; in [5], 1.01%; in experiment [6] it was 6.14%. The inhibition in experiment [7] was determined as 6.77%; in experiment [8], 1.29%; in experiment [9], 0.35%; in experiment [10] it was 2.04%; in experiment [11], 4.14%; in experiment [12], 4.97%. Further, the inhibition in [13] is 7.63%; in experiment [14], 4.55%; in experiment [15] it was 8.11%; in [16], 5.06%; in [17], 5.22%; in [18] it was 4.24%. The values for the inhibition in experiment [19] and in experiment [20] were 3.56% and 2.15%, respectively.

With `O=C(Nc1ccc(Oc2ccc3[nH]c(NC(=O)c4ccco4)nc3c2)cc1)Nc1cc(C(F)(F)F)ccc1F`, the inhibition in experiment [1] was 6.87%; in experiment [2], 0.92%; in experiment [3], 1.34%; in experiment [4] it was -0.11%; in experiment [5] it was 30.6%; in experiment [6], -7.79%. Further, the inhibition in experiment [7] is 38.1%; in [8], 15.4%; in experiment [9], 72.8%; in experiment [10], -1.01%; in experiment [11], 19.9%; in experiment [12], 7.54%. For the same compound, the inhibition was 47.3% in experiment [13]; -8.65% in experiment [14]; -5.27% in experiment [15]; 1.23% in [16]; 1.66% in experiment [17]; 0.43% in experiment [18]. The inhibition in experiment [19] was 0.25%; in [20], -2.86%.

Take `COc1cccc(-n2ncc3c(N/N=C/c4ccc(S(C)(=O)=O)cc4)ncnc32)c1`: the inhibition in [1] was 1.23%; in [2], 1.67%; in experiment [3], 0.92%; in experiment [4], 2.54%; in experiment [5], 61.9%; in experiment [6], -2.95%. Moreover, the inhibition in experiment [7] worked out at 31.4%; in experiment [8], 6.39%; in [9] it was 22.5%; in experiment [10], 32.4%; in experiment [11], 69.8%; in experiment [12], 17%. Also, the inhibition was 55.7% in experiment [13]; -6.32% in experiment [14]; -5.27% in [15]; 2.59% in experiment [16]; 1.06% in [17]; 0.2% in experiment [18]. For the same compound, the inhibition in [19] was 0.63%; in experiment [20] it was -2.33%.

As to `CS(=O)(=O)CCNCc1nc(-c2ccc3ncnc(Nc4ccc(OCc5cccc(C(F)(F)F)c5)cc4)c3c2)cs1`, the inhibition in [1] was -0.39%; in experiment [2], 1.34%; in experiment [3], 3.51%; in [4], 3.6%; in [5] it was 4.19%; in experiment [6] it was 3.13%. Moreover, the inhibition turned out to be 2.21% in experiment [7]; 0.88% in experiment [8]; 8.87% in [9]; 1.59% in experiment [10]; 3.35% in experiment [11]; 3.91% in [12]. Further, the inhibition is 5.68% in experiment [13]; 4.43% in experiment [14]; 3.36% in experiment [15]; 1.31% in experiment [16]; 3.15% in experiment [17]; -0.71% in experiment [18]. Moreover, the inhibition in experiment [19] was determined as 1.53%; in experiment [20], 1.21%.
